Screening data as filed in PubChem.
TDP1 block = qHTS Assay for Inhibitors of Tyrosyl-DNA Phosphodiesterase (TDP1); Tyrosyl-DNA phosphodiesterase 1 (Homo sapiens), Q9NUW8; recombinant TDP1, AlphaScreen DNA substrate cleavage; Potency, µM (series often up to 130 µM), inactives show top-dose activity change, negative = inhibition, actives largely listed as inhibitors; 350,000 compounds, 0.28% hits; note: nearly all actives have a fitted effect of over 40% in size
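Recombinant E. coli-expressed Tdp1 (1 nM) preincubated with compound 15 min at RT, then 5'-biotin/3'-phosphotyrosine-FITC DNA substrate (15 nM) added for 5 min. AlphaScreen beads (10 ug/ml) added, 10 min RT; tyrosine-FITC cleavage read as signal loss.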
KAT2A inh = qHTS Assay for Inhibitors of GCN5L2; GCN5L2 HAT assay, ThioGlo1 CoA-SH fluorescence; Histone acetyltransferase KAT2A (Homo sapiens), Q92830; Potency, µM (titrated, usually from 58.9 µM), inactives show at the highest dose activity change, negative = inhibition, hits mostly inhibitors; 390,000 compounds, 0.21% hits
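Preincubate 20nM GCN5L2 with compound 15 min, RT → add 50uM ThioGlo1 + 75uM H3(1-25) + 70uM acetyl-CoA → read fluorescence 0 and 20 min. Primary qHTS; fluorescent artifacts likely.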
TDP1 cell CPT = qHTS for Inhibitors of human tyrosyl-DNA phosphodiesterase 1 (TDP1): qHTS in cells in presence of CPT; Potency, µM (series often up to 46.2 µM), for the others: at the top dose activity change, negative = growth inhibition, actives largely listed as inhibitors; 420,000 compounds, 12% hits; chicken DT40 Tdp1-/-;hTDP1 cells + 20 nM CPT, ATP luminescence, 48 h; AID 686979, 2013; note: nearly all actives have a fitted effect of over 55% in size
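Cell growth measured by CellTiter-Glo luminescence after a minimum 48 h, 37 C compound exposure with 20 nM CPT in Tdp1-knockout DT40 cells stably expressing hTDP1, seeded 400/well; qHTS titration format.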
PLK1 PBD inh = qHTS for Inhibitors of PLK1-PDB (polo-like kinase 1 - polo-box domain): Primary Screen; Plk1 PBD binding of FITC phosphopeptide, fluorescence polarization; Serine/threonine-protein kinase PLK1 (Homo sapiens), P53350; 360,000 compounds, 2.8% hits; Potency, µM, inactives show max response, negative = inhibition, most hits filed as inhibitors; note: series mostly up to about 57 µM; nearly all actives have a fitted effect of over 65% in size
VDR inh = Inhibitors of the vitamin D receptor (VDR): qHTS; Vitamin D3 receptor (Homo sapiens), P11473; Potency, µM, inactives show max response, negative = inhibition, most hits filed as inhibitors; VDR-SRC2-3 peptide fluorescence polarization, 2 h; 400,000 compounds, 0.93% hits; AID 504847, 2011
Target sequence (P11473 whole entry, looked up): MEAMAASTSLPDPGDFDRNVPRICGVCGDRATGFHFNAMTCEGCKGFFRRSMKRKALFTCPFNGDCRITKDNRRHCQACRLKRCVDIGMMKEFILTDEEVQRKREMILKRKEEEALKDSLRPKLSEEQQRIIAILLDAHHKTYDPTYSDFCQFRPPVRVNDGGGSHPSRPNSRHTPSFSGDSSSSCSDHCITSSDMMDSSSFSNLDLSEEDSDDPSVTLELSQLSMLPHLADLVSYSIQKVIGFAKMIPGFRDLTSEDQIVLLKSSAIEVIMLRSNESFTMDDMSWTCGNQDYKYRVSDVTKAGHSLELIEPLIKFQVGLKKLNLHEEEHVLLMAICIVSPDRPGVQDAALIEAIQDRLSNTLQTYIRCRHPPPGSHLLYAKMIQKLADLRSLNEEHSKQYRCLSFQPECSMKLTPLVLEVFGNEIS
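Signal is fluorescence polarization, reporting how far test compounds block the interaction of VDR with the SRC2-3 coregulator peptide after a 2 h room-temperature incubation.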
DT40 TDP1 no CPT = qHTS for Inhibitors of human tyrosyl-DNA phosphodiesterase 1 (TDP1): qHTS in cells in absence of CPT; Potency, µM (doses to about 46.2 µM), for inactives: at the highest dose activity change, negative = growth inhibition, actives largely listed as inhibitors; 420,000 compounds, 15% hits; DT40 Tdp1-/- hTDP1 cells, no CPT, ATP luminescence, 48 h; note: nearly all actives have a fitted effect of over 55% in size
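Growth of hTDP1-complemented DT40 Tdp1-knockout cells is measured by ATP luminescence after at least 48 hr compound exposure at 37 °C, with DMSO substituting for the 20 nM CPT used in the parallel screen.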
The depositor's hits bear a star; ? = inconclusive; · = no result shown; [ ] = dose if it differs, or a comment. A selection: hits, their analogues and other compounds. The true share with any hit is near 18%. Calls come from the whole dose curve; as a rule, active = well fitted curve in the direction sought with a large enough effect; inconclusive = small, poorly fitted or top-dose-only effect, or another doubt; inactive = no such curve, though single readings can be large; an effect the other way counts as inactive or inconclusive. % is set by controls: 0 for no effect and ±100 for the full control effect; potency is the fitted concentration of half-maximal effect.

SMILES	TDP1 block	KAT2A inh	TDP1 cell CPT	PLK1 PBD inh	VDR inh	DT40 TDP1 no CPT
Cc1ccccc1CS(=O)(=O)c1ncc(Cl)c(C(=O)Nc2ccc(F)cc2)n1	3.4%	-10.2%	3.26µM*	18.9µM*	-23.0%	2.06µM*
C/C(=N\NC(=S)Nc1ccc(F)cc1)c1ccc2c(c1)OCCO2	8.9%	-6.3%	0.92µM*	-6.9%	-1.6%	0.92µM*
FC(F)(F)c1ccc(C2[C@H]3CN(Cc4ccc(-c5ccccc5)cc4)[C@H](c4ccccc4)C34CC2(c2ccccc2)C4)cc1 (stereo partly drawn)	8.1%	27.4%	?	7.5%	-14.0%	?
Cc1ccccc1S(=O)(=O)Nc1ncnc2sccc12	-13.6%	1.4%	-8.2%	-29.1%	-21.0%	-16.9%
O=C(C1CCC1)N1CCN(S(=O)(=O)c2ccc(F)cc2)CC1	-0.5%	?	-27.3%	1.3%	-0.9%	-24.6%
Cc1ccc(NS(=O)(=O)c2ccc(C)c(NC(=S)NCCN3CCOCC3)c2)c(C)c1	2.8%	1.4%	?	?	12.5%	-11.5%
Cc1nc2ccc(-c3nc4ccccc4o3)cc2[nH]1	0.0%	-9.6%	-14.5%	-10.8%	-14.4%	?
O=C(Nc1cc(-c2nc3ncccc3o2)ccc1Cl)c1cccs1	3.5%	-2.3%	?	-9.8%	-9.1%	20.6µM*
C[C@@H]1CN([C@H](C)CO)C(=O)CCCn2nncc2CO[C@@H]1CN(C)C(=O)C1CC1	·	·	-17.2%	-10.5%	·	-4.0%
CSc1nc(C(=O)N2CCOc3ccc(CN4CCN(Cc5ccccn5)CC4)cc3C2)cs1	·	·	19.4%[9.04 µM]	·	·	-12.1%
O=C(Nc1cc(NC(=O)c2ccccc2Cl)ccc1Cl)c1ccccc1	2.2%[12.3 µM]	-8.5%	?	·	-9.7%	20.6µM*
CCOc1ccc(S(=O)(=O)N2CCC(C(=O)Nc3ccc(C)c(S(=O)(=O)N4CCOCC4)c3)CC2)cc1	·	·	?	1.3%	-4.8%	?
O=C1CCCCC1C(O)(C(=O)c1ccccc1)c1ccccc1 (stereo not drawn)	·	·	1.1%	-10.3%	·	?
Cc1cc(C)cc(-n2c(O)c(C=NC3CCS(=O)(=O)C3)c3ccccc3c2=O)c1 (stereo not drawn)	3.1%	-32.6%	16.4µM*	-4.1%	22.1%	?
Cc1ccccc1OCC(=O)N1CCC(c2nc3ccccc3s2)CC1	-4.7%	-7.9%	?	·	-0.1%	?
S=C(Nc1cccc2ccccc12)Nc1cccc2ccccc12	·	·	?	-24.0%	-25.8%	?
COC(=O)C[C@@H]1CC[C@@H](NC(C)=O)[C@@H](CO)O1	·	·	-8.1%	-11.5%	·	-2.4%
COC(=O)c1ccc(C23CC4(C2)[C@H](CN(Cc2cccnc2)[C@@H]4c2ccccc2)C3c2ccc(C(F)(F)F)cc2)cc1 (stereo partly drawn)	12.3%	23.3%	23.1µM*	6.7%	-1.3%	13µM*
COc1ccccc1CNCC(O)(c1ccc(F)cc1)c1ccc(F)cc1	·	-2.6%	18.4µM*	-2.5%	0.2%	13µM*
O=C(NCCc1ccccc1)c1coc(=O)c(Br)c1	·	-10.9%	0.82µM*	-3.7%	5.8%	0.581µM*
CC(C)C(=O)NC(c1ccc(N(C)C)cc1)c1ccc2cccnc2c1O (stereo not drawn)	·	·	3.98µM*	·	·	5.62µM*
COCC(C)n1c(C)cc(C(=O)COC(=O)c2n[nH]c3ccccc23)c1C (stereo not drawn)	8.8%	-3.2%	?	-20.8%	-3.8%	25.9µM*
COc1ccc2nc(-n3c(O)c(C4=c5ccccc5=NC4=O)[nH]c3=S)sc2c1	-8.3%	35.4%	?	?	-21.6%	23.1µM*
Cn1c(O)c(N=NC(=O)c2ccco2)c2ccccc21	-3.6%	-15.3%	-0.3%	-8.9%	4.0%	14.6µM*
COc1ccc2[nH]c(=O)c(CN(C(=O)NC3CCCCC3)C3CCCCC3)cc2c1	5.3%	3.1%	20.6µM*	-6.0%	32.0%	20.6µM*
SMILES	TDP1 block	KAT2A inh	TDP1 cell CPT	PLK1 PBD inh	VDR inh	DT40 TDP1 no CPT
Cc1ccccc1OCC(=O)NCC(C)NC(=O)COc1ccccc1C (stereo not drawn)	0.9%	·	-8.6%	·	?	-23.1%
COc1ccc(-c2sc3ccc(N4CCOCC4)cc3c2C#CC2(O)CCCCC2)cc1	1.8%	-15.8%	?	-2.4%	-22.8%	?
O=C1CSC(=S)N1/N=C/c1ccc(O)c(O)c1O	?	?	25.9µM*	0.947µM*	?	?
COC1[C@@H](OC)C[C@H](C)[C@@H](OC)C2=CC(=O)C=C(NC(=O)/C(C)=C/C=C\[C@H](OC)[C@@H](OC(N)=O)/C(C)=C/[C@@H]1C)C2=O (stereo partly drawn)	2.3%	36.0%	·	·	79.4µM*	·
O=C1NC(=S)S/C1=C\c1cc(Cl)ccc1Cl	·	·	20.6µM*	21.2µM*	?	?
COc1ccc(NC(=O)CN2CCN(c3ccc(F)cc3)CC2)cc1Cl	2.8%	-3.4%	?	-9.0%	21.8%	?
CCCc1nn(C)c2c(=O)[nH]c(-c3cc(S(=O)(=O)Nc4ccc(NC(C)=O)cc4)ccc3OCC)nc12	3.7%	-0.1%	10.3µM*	-3.7%	-2.4%	?
O=C1NCCOC(=O)[C@@H](Cc2ccc(F)cc2)C/C=C\C[C@@H]1CC(=O)N(CCO)Cc1ccccc1	-0.4%	1.4%	18.4µM*	-9.1%	10.0%	20.6µM*
Cc1ccc(S(=O)(=O)N2CCC(=O)N([C@H](COCc3cccc(Cl)c3)C(C)C)CC2)cc1	·	·	20.6µM*	-6.2%	·	16.4µM*
